This note sets out measurements from the supplement of paper PMC4840960.

Assay [1] has as its system E18 rat cortical neuron-glia co-culture. Nature of the assay: fiber score / MBP score (myelination specific beyond OL differentiation) (ratio); higher = more myelination-specific MBP alignment. The following applies: treatment time: 8 days (DIV5-DIV13). An outline of the steps:
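Reported values are fiber score (continuous MBP fiber length per Olig2+ nucleus) divided by MBP score (thresholded MBP area × intensity per Olig2+ nucleus). They come from primary E18 rat cortical co-cultures treated with library compounds at 1 or 5 µM in myelination medium from DIV5 to DIV13, then fixed in 4 % paraformaldehyde, immunostained for MBP and Olig2 with DAPI, and analysed over four 10X fields per well in duplicate wells.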

Assay [2] shares this test system. Put plainly: myelination (MBP fiber length per Olig2+ nucleus), % of 1 µM DAPT response (DMSO = 0) (% of DAPT); higher = more myelination, active = 50 or more. The following applies: treatment time: 8 days (DIV5-DIV13). An outline of the steps:
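Rat cortical co-cultures from E18 tissue were dissociated with papain and plated at 20,000 cells/well on 96-well plates coated with poly-d-lysine/laminin. From DIV5 to DIV13, library compounds were added at 1 or 5 µM in myelination medium. After fixation in 4 % paraformaldehyde, cultures were immunostained for MBP and Olig2 and counterstained with DAPI, and four 10X fields were analysed in each of duplicate wells. The myelination value is the length of continuous straight MBP fibers per Olig2+ nucleus, normalised so that 0.1 % DMSO is 0 and a 1 µM positive control is 100.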

SMILES strings stand for the structures. ± gives the standard deviation of the averaged measurements.

Regarding `CNC(=O)Oc1ccc2c(c1)[C@]1(C)CCN(C)[C@@H]1N2C` [Physostigmine], the “fiber score / MBP score” value is 0.593 in assay [1] (1 µM) and 0.703 in assay [1] (5 µM). For the same molecule, the myelination was -13.2 (inactive) in assay [2] (1 µM) and -9.34 (inactive) in assay [2] (5 µM).

`C[C@]12CC[C@H]3[C@@H](CCC4=CC(=O)CC[C@@]43C)[C@@H]1CC[C@@H]2O` [Testosterone]: the “fiber score / MBP score” value in assay [1] (1 µM) stood at 0.988 ± 0.093; in assay [1] (5 µM), 0.928 ± 0.1. The myelination was -4.77 (inactive) in assay [2] (1 µM) and -15.4 (inactive) in assay [2] (5 µM).

For the molecule `N=C(NCc1ccc(Cl)cc1)SCCCc1c[nH]cn1` [Clobenpropit], the “fiber score / MBP score” value stood at 0.723 in assay [1] (1 µM) and 0.822 in assay [1] (5 µM). The values for the myelination in assay [2] (1 µM) and in assay [2] (5 µM) were -13 (inactive) and 3.66 (inactive), respectively.

As for `Cc1ccc(-c2nc3ccc(C)cn3c2CC(=O)N(C)C)cc1` [Zolpidem], the “fiber score / MBP score” value in assay [1] (1 µM) was found to be 0.967; in assay [1] (5 µM) it was 0.776. Moreover, the results for the myelination in assay [2] (1 µM) and in assay [2] (5 µM) were -6.37 (inactive) and -13.3 (inactive), respectively.

Turning to `O=C1Nc2ccc(Cl)cc2C(c2ccccc2Cl)=NC1O` (stereo not given) [Lorazepam], the “fiber score / MBP score” value in assay [1] (1 µM) is 0.711; in assay [1] (5 µM), 1.13. Also, the myelination in assay [2] (1 µM) was -14.7 (inactive); in assay [2] (5 µM), 15 (inactive).

As for `CNC1=Nc2ccc(Cl)cc2C(c2ccccc2)=[N+]([O-])C1` [Chlordiazepoxide], the “fiber score / MBP score” value in assay [1] (1 µM) stood at 0.994; in assay [1] (5 µM), 0.605. The figures for the myelination in assay [2] (1 µM) and in assay [2] (5 µM) were 0.872 (inactive) and -16.1 (inactive), respectively.

On to `CC(C)CC(N(C)C)C1(c2ccc(Cl)cc2)CCC1` (stereo not given) [Sibutramine], for which the “fiber score / MBP score” value in assay [1] (1 µM) came out at 0.819 ± 0.34; in assay [1] (5 µM), 1.02 ± 0.064. For the same molecule, the myelination was -9.43 (inactive) in assay [2] (1 µM) and -0.392 (inactive) in assay [2] (5 µM).

Turning to `C[C@]12C/C(=C/O)C(=O)C[C@@H]1CC[C@@H]1[C@@H]2CC[C@@]2(C)[C@H]1CC[C@]2(C)O` [Oxymetholone], the results for the “fiber score / MBP score” value in assay [1] (1 µM) and in assay [1] (5 µM) were 0.813 and 0.965, respectively. Besides, the values for the myelination in assay [2] (1 µM) and in assay [2] (5 µM) were -11.9 (inactive) and -8.04 (inactive), respectively.

As to `O=c1c2ccccc2[se]n1-c1ccccc1` [Ebselen], the “fiber score / MBP score” value in assay [1] (1 µM) was 2.01. The myelination in assay [2] (1 µM) is 8.33 (inactive).

Regarding `CN1CC[C@]23CCCC[C@H]2[C@H]1Cc1ccc(O)cc13` [Levorphanol], the entries for the “fiber score / MBP score” value in assay [1] (1 µM) and in assay [1] (5 µM) were 0.869 and 0.735, respectively. The myelination in assay [2] (1 µM) is -27.6 (inactive); in assay [2] (5 µM) it was -51.1 (inactive).

As for `CNC1CC(c2ccc(Cl)c(Cl)c2)c2ccccc21` (stereo not given) [Indatraline], in assay [1] (1 µM), the “fiber score / MBP score” value is 0.417. In addition, the myelination in assay [2] (1 µM) is -58 (inactive).

Take `NC(=O)C[S+]([O-])C(c1ccccc1)c1ccccc1` (stereo not given) [Modafinil]: the “fiber score / MBP score” value in assay [1] (1 µM) came to 0.88; in assay [1] (5 µM), 0.861. Besides, the myelination is -9.51 (inactive) in assay [2] (1 µM) and -26.7 (inactive) in assay [2] (5 µM).

For `CC(NC(C)(C)C)C(=O)c1cccc(Cl)c1` (stereo not given) [Bupropion], the “fiber score / MBP score” value in assay [1] (1 µM) was 0.583 ± 0.43; in assay [1] (5 µM), 0.467 ± 0.35. Besides, the myelination is -29.5 (inactive) in assay [2] (1 µM) and -31.8 (inactive) in assay [2] (5 µM).

With `CC[C@]1(O)CC[C@H]2[C@@H]3CCC4=CCCC[C@@H]4[C@H]3CC[C@@]21C` [Ethylestrenol], the results for the “fiber score / MBP score” value in assay [1] (1 µM) and in assay [1] (5 µM) were 0.661 and 1.72, respectively. Further, the myelination is -13.8 (inactive) in assay [2] (1 µM) and 204 (active) in assay [2] (5 µM).

In the case of `CCCC(C)(COC(N)=O)COC(=O)NC(C)C` (stereo not given) [Carisoprodol], the “fiber score / MBP score” value turned out to be 0.713 in assay [1] (1 µM) and 0.796 in assay [1] (5 µM). Further, the myelination in assay [2] (1 µM) is -13 (inactive); in assay [2] (5 µM) it was -11.9 (inactive).

Regarding `CS(=O)(=O)Nc1ccc(Cc2noc(-c3ccc4[nH]cc(CCN)c4c3)n2)cc1`, the “fiber score / MBP score” value in assay [1] (1 µM) was determined as 0.563; in assay [1] (5 µM) it was 0.612. The myelination in assay [2] (1 µM) was -19.6 (inactive); in assay [2] (5 µM), -17.8 (inactive).

`C[C@]12CCC(=O)C[C@@H]1CC[C@@H]1[C@@H]2CC[C@@]2(C)[C@H]1CC[C@]2(C)O` [Mestanolone]: the “fiber score / MBP score” value amounted to 0.746 in assay [1] (1 µM) and 0.854 in assay [1] (5 µM). Also, the values for the myelination in assay [2] (1 µM) and in assay [2] (5 µM) were -21.8 (inactive) and -14.6 (inactive), respectively.

Regarding `CCC(COC(=O)c1cc(OC)c(OC)c(OC)c1)(c1ccccc1)N(C)C` (stereo not given) [Trimebutine], the “fiber score / MBP score” value turned out to be 0.423 in assay [1] (1 µM) and 0.297 in assay [1] (5 µM). Also, the results for the myelination in assay [2] (1 µM) and in assay [2] (5 µM) were -54.2 (inactive) and -64 (inactive), respectively.

With `Oc1ccc2c3c1O[C@H]1c4[nH]c5ccccc5c4C[C@@]4(O)[C@@H](C2)N(CC2CC2)CC[C@]314` [Naltrindole], the “fiber score / MBP score” value in assay [1] (1 µM) is 0.716; in assay [1] (5 µM) it was 0.673. The values for the myelination in assay [2] (1 µM) and in assay [2] (5 µM) were -32.5 (inactive) and -19 (inactive), respectively.

As for `Oc1cc(Cl)ccc1Oc1ccc(Cl)cc1Cl` [Triclosan], in assay [1] (1 µM), the “fiber score / MBP score” value is 1.18. In addition, in assay [2] (1 µM), the myelination was 26.5 (inactive).

For the molecule `O[C@@H]1CCCC[C@H]1N1CCC(c2ccccc2)CC1` (racemic) [Vesamicol], the “fiber score / MBP score” value in assay [1] (1 µM) was found to be 0.528; in assay [1] (5 µM), 0.361. The myelination in assay [2] (1 µM) is -34.6 (inactive); in assay [2] (5 µM) it was -46 (inactive).

Regarding `C[C@]12Cc3c[nH]nc3C[C@@H]1CC[C@@H]1[C@@H]2CC[C@@]2(C)[C@H]1CC[C@]2(C)O` [Stanozolol], in assay [1] (1 µM), the “fiber score / MBP score” value is 0.697. Further, in assay [2] (1 µM), the myelination is -13.6 (inactive).

`CN1CC[C@]23c4c5ccc(O)c4O[C@H]2c2[nH]c4ccccc4c2C[C@@]3(O)[C@H]1C5` [Oxymorphindole]: the “fiber score / MBP score” value in assay [1] (1 µM) was found to be 0.883. The molecule further displayed a myelination in assay [2] (1 µM) of 97.

With `COc1cc2c(cc1OC)[C@@]13CCN4CC5=CCO[C@H]6CC(=O)N2[C@H]1[C@H]6[C@H]5C[C@H]43` [Brucine], the “fiber score / MBP score” value in assay [1] (1 µM) is 0.957; in assay [1] (5 µM), 0.692. The myelination was -6.05 (inactive) in assay [2] (1 µM) and -15.7 (inactive) in assay [2] (5 µM).

In the case of `COc1ccc2[nH]cc(CCN)c2c1` [5-Methoxytryptamine], the “fiber score / MBP score” value in assay [1] (1 µM) worked out at 0.779; in assay [1] (5 µM) it was 0.737. For the same molecule, the myelination was -6.66 (inactive) in assay [2] (1 µM) and -8.85 (inactive) in assay [2] (5 µM).

`NCCc1ccccn1` [2-(2-aminoethyl)pyridine]: the “fiber score / MBP score” value in assay [1] (1 µM) turned out to be 0.847; in assay [1] (5 µM), 0.699. For the same molecule, the figures for the myelination in assay [2] (1 µM) and in assay [2] (5 µM) were -7.37 (inactive) and -9.08 (inactive), respectively.

Take `CCC1(c2ccc(N)cc2)CCC(=O)NC1=O` (stereo not given) [Aminoglutethimide]: the “fiber score / MBP score” value in assay [1] (1 µM) amounted to 0.845; in assay [1] (5 µM), 0.779. In addition, the myelination was -5.42 (inactive) in assay [2] (1 µM) and -5.16 (inactive) in assay [2] (5 µM).

Regarding `COc1ccc2c(c1)[C@]13CCCC[C@@H]1[C@H](C2)N(C)CC3` [Dextromethorphan], the “fiber score / MBP score” value in assay [1] (1 µM) was 1.19; in assay [1] (5 µM) it was 0.893. Moreover, the results for the myelination in assay [2] (1 µM) and in assay [2] (5 µM) were 5.05 (inactive) and 1.54 (inactive), respectively.

With `C=CCN1CC[C@]23c4c5ccc(O)c4O[C@H]2C(=O)CC[C@@]3(O)[C@H]1C5` [Naloxone], the “fiber score / MBP score” value in assay [1] (1 µM) turned out to be 0.965; in assay [1] (5 µM), 1.09. The myelination in assay [2] (1 µM) is -7.1 (inactive); in assay [2] (5 µM), 3.29 (inactive).

Take `c1cncc([C@@H]2CCCN2)c1` [Nornicotine]: the figures for the “fiber score / MBP score” value in assay [1] (1 µM) and in assay [1] (5 µM) were 0.765 and 0.836, respectively. In addition, the myelination is -20.2 (inactive) in assay [2] (1 µM) and -19 (inactive) in assay [2] (5 µM).
